Test results published in PubChem BioAssay AID1159580 (chemical genetic matrix, 2015).
About 2,000 (36%) of roughly 5,500 compounds were called active. Roughly 18% stayed inconclusive and do not appear here. Rule as the data show it: active = normalized growth mostly below about 0.91 (no sharp cut-off); inconclusive = no clear call, values can overlap the other calls; inactive = mostly above about 0.92. The list shows a part of the results.

Assay: chemical genetic growth profiling, strain panel (AID 1159580);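 also: tested at 20 µM; growth read once vehicle control cultures reached saturation at 30 °C; 1 = growth at the plate median or of vehicle wells; lower values mean less growth of the strain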
Conditions: growth OD

Measured: normalized growth

CCCSc1ccc2nc(NC(=O)OC)[nH]c2c1
active: S. cerevisiae deletion strains, locus YKR001C, strain vps1, active compounds read low 0.882 | S. cerevisiae deletion strains, locus YLR268W, strain sec22, active compounds read low 0.847 | S. cerevisiae deletion strains, locus YML124C, strain tub3, active compounds read low 0.202 | S. cerevisiae deletion strains, locus YNL153C, strain GIM3, active compounds read low 0.0651 | S. cerevisiae deletion strains, locus YPL241C, strain CIN2, active compounds read low 0.0807 | S. cerevisiae deletion strains, locus YPR163C, strain tif3, active compounds read low 0.904
inactive: S. cerevisiae deletion strains, locus YJR075W, strain HOC1, active compounds read low 0.97 | S. cerevisiae deletion strains, locus YKL009W, strain mrt4, active compounds read low 0.938 | S. cerevisiae deletion strains, locus YKL068W, active compounds read low 0.972 | S. cerevisiae deletion strains, locus YKL085W, strain MDH1 (second series), active compounds read low 0.986 | S. cerevisiae deletion strains, locus YKL085W, strain MDH1, active compounds read low 0.986 | S. cerevisiae deletion strains, locus YKL160W, strain elf1, active compounds read low 1.01 | S. cerevisiae deletion strains, locus YKL190W, strain CNB1, active compounds read low 0.988 | S. cerevisiae deletion strains, locus YKR026C, strain gcn3, active compounds read low 1.01 | S. cerevisiae deletion strains, locus YKR091W, strain srl3, active compounds read low 1.01 | S. cerevisiae deletion strains, locus YLL001W, strain dnm1, active compounds read low 0.999 | S. cerevisiae deletion strains, locus YLL026W, active compounds read low 1.01 | S. cerevisiae deletion strains, locus YLL041C, strain sdh2, active compounds read low 1 | S. cerevisiae deletion strains, locus YLR027C, strain aat2, active compounds read low 1 | S. cerevisiae deletion strains, locus YLR039C, strain RIC1, active compounds read low 0.731 | S. cerevisiae deletion strains, locus YLR058C, strain SHM2, active compounds read low 0.988 | S. cerevisiae deletion strains, locus YLR102C, strain apc9, active compounds read low 0.973 | S. cerevisiae deletion strains, locus YLR113W, strain HOG1, active compounds read low 0.979 | S. cerevisiae deletion strains, locus YLR221C, strain rsa3, active compounds read low 1.01 | S. cerevisiae deletion strains, locus YLR258W, strain gsy2, active compounds read low 1.01 | S. cerevisiae deletion strains, locus YLR262C, strain YPT6 (second series), active compounds read low 0.874 | S. cerevisiae deletion strains, locus YLR262C, strain YPT6, active compounds read low 0.732 | S. cerevisiae deletion strains, locus YLR320W, strain mms22, active compounds read low 1.01 | S. cerevisiae deletion strains, locus YLR330W, strain CHS5, active compounds read low 0.982 | S. cerevisiae deletion strains, locus YLR342W, strain FKS1 (second series), active compounds read low 1.01 | S. cerevisiae deletion strains, locus YLR342W, strain FKS1, active compounds read low 1.02 | S. cerevisiae deletion strains, locus YLR357W, strain rsc2, active compounds read low 0.975 | S. cerevisiae deletion strains, locus YLR370C, strain arc18, active compounds read low 1 | S. cerevisiae deletion strains, locus YLR371W, strain rom2, active compounds read low 0.967 | S. cerevisiae deletion strains, locus YLR384C, strain iki3, active compounds read low 0.997 | S. cerevisiae deletion strains, locus YLR418C, strain cdc73, active compounds read low 0.886 | S. cerevisiae deletion strains, locus YML016C, strain PPZ1, active compounds read low 0.993 | S. cerevisiae deletion strains, locus YML032C, strain rad52, active compounds read low 0.947 | S. cerevisiae deletion strains, locus YML120C, strain ndi1, active compounds read low 1 | S. cerevisiae deletion strains, locus YMR058W, strain fet3, active compounds read low 1.01 | S. cerevisiae deletion strains, locus YMR078C, strain ctf18, active compounds read low 0.964 | S. cerevisiae deletion strains, locus YMR125W, strain sto1, active compounds read low 1.02 | S. cerevisiae deletion strains, locus YMR129W, active compounds read low 1.01 | S. cerevisiae deletion strains, locus YMR205C, strain PFK2, active compounds read low 1.03 | S. cerevisiae deletion strains, locus YMR223W, strain ubp8, active compounds read low 0.997 | S. cerevisiae deletion strains, locus YMR231W, strain pep5, active compounds read low 1.03 | S. cerevisiae deletion strains, locus YMR263W, strain SAP30, active compounds read low 0.941 | S. cerevisiae deletion strains, locus YMR307W, strain GAS1, active compounds read low 1.19 | S. cerevisiae deletion strains, locus YNL067W, strain RPL9B, active compounds read low 0.942 | S. cerevisiae deletion strains, locus YNL071W, strain lat1, active compounds read low 1.02 | S. cerevisiae deletion strains, locus YNL128W, strain TEP1, active compounds read low 0.989 | S. cerevisiae deletion strains, locus YNL183C, strain NPR1, active compounds read low 0.896 | S. cerevisiae deletion strains, locus YNL209W, strain ssb2, active compounds read low 1 | S. cerevisiae deletion strains, locus YNL233W, strain BNI4, active compounds read low 0.965 | S. cerevisiae deletion strains, locus YNL248C, strain rpa49, active compounds read low 1 | S. cerevisiae deletion strains, locus YNL250W, strain rad50, active compounds read low 0.999 | S. cerevisiae deletion strains, locus YNL271C, strain bni1, active compounds read low 0.973 | S. cerevisiae deletion strains, locus YNL298W, strain CLA4, active compounds read low 0.947 | S. cerevisiae deletion strains, locus YNL307C, strain MCK1, active compounds read low 0.948 | S. cerevisiae deletion strains, locus YNL322C, strain KRE1 (second series), active compounds read low 1.01 | S. cerevisiae deletion strains, locus YNL322C, strain KRE1, active compounds read low 0.996 | S. cerevisiae deletion strains, locus YNR049C, strain mso1, active compounds read low 1.01 | S. cerevisiae deletion strains, locus YNR052C, strain pop2, active compounds read low 0.958 | S. cerevisiae deletion strains, locus YOL006C, strain TOP1, active compounds read low 0.729 | S. cerevisiae deletion strains, locus YOL012C, strain htz1 0.603 | S. cerevisiae deletion strains, locus YOL147C, strain pex11, active compounds read low 0.967 | S. cerevisiae deletion strains, locus YOR001W, strain rrp6, active compounds read low 1.01 | S. cerevisiae deletion strains, locus YOR061W, strain CKA2, active compounds read low 0.996 | S. cerevisiae deletion strains, locus YOR069W, strain VPS5, active compounds read low 0.99 | S. cerevisiae deletion strains, locus YOR070C, strain gyp1, active compounds read low 1.01 | S. cerevisiae deletion strains, locus YOR080W, strain dia2, active compounds read low 1.02 | S. cerevisiae deletion strains, locus YOR083W, strain WHI5, active compounds read low 1.01 | S. cerevisiae deletion strains, locus YOR106W, strain vam3, active compounds read low 0.997 | S. cerevisiae deletion strains, locus YOR136W, strain idh2, active compounds read low 0.996 | S. cerevisiae deletion strains, locus YOR144C, strain elg1, active compounds read low 0.965 | S. cerevisiae deletion strains, locus YOR184W, strain ser1, active compounds read low 0.893 | S. cerevisiae deletion strains, locus YOR231W, strain MKK1, active compounds read low 0.941 | S. cerevisiae deletion strains, locus YOR265W, strain rbl2, active compounds read low 1.02 | S. cerevisiae deletion strains, locus YOR270C, strain vph1, active compounds read low 0.963 | S. cerevisiae deletion strains, locus YOR290C, strain snf2, active compounds read low 0.98 | S. cerevisiae deletion strains, locus YOR316C, strain cot1, active compounds read low 0.959 | S. cerevisiae deletion strains, locus YPL051W, strain arl3, active compounds read low 0.998 | S. cerevisiae deletion strains, locus YPL055C, strain LGE1, active compounds read low 0.945 | S. cerevisiae deletion strains, locus YPL078C, strain atp4, active compounds read low 1.01 | S. cerevisiae deletion strains, locus YPL106C, strain sse1, active compounds read low 1.04 | S. cerevisiae deletion strains, locus YPL240C, strain hsp82, active compounds read low 1 | S. cerevisiae deletion strains, locus YPL256C, strain CLN2, active compounds read low 0.933 | S. cerevisiae deletion strains, locus YPR119W, strain clb2, active compounds read low 0.963 | S. cerevisiae deletion strains, locus YPR141C, strain kar3, active compounds read low 0.992 | S. cerevisiae deletion strains, locus YPR167C, strain met16, active compounds read low 0.954 | S. cerevisiae deletion strains, strain wtn01, active compounds read low 0.916 | S. cerevisiae strains, strain wild type, active compounds read low 1
